The structures appear in SMILES notation.
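Also: KINOMEscan kinase panel screen.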

In one assay the test system is CSNK1G1. As to conditions: concentration: 1 μM, replicates: in singlicate; n = 1.
As to `c1ccc(-c2n[nH]cc2Nc2ccnc3ccccc23)nc1` [GW694077], the “%Inh” value is 100%.

Regarding `O=C(Nc1cccc(-c2nn3ncccc3c2-c2ccnc(Nc3ccccc3)n2)c1)c1c(F)cccc1F` [GSK198271], the “%Inh” value was determined as 19%.

For the molecule `Nc1n[nH]c2cnc(-c3ccccc3)cc12` [SB-642124], the “%Inh” value was 4%.

With `CC(=O)Nc1nc2cnc(Nc3cc(NC(=O)c4cccc(C5(C#N)CC5)c4Cl)ccc3C)nc2s1`, the “%Inh” value was found to be 0%.

Consider `O=C(Nc1n[nH]c2nc(-c3ccc(O)cc3)ccc12)C1CC1` [SB-710363], for which the “%Inh” value stood at 0%.

As for `Cn1cc(-c2[nH]c3cc(NC(=O)[C@H](N)C4CCCCC4)cc4c3c2C=NNC4=O)cn1`, the “%Inh” value came out at 0%.

Regarding `O=C(Nc1cccc(-c2nn3ccccc3c2-c2ccnc(Nc3cccc(F)c3)n2)c1)c1c(F)ccc(F)c1Cl` [GSK357952], the “%Inh” value worked out at 0%.

For `O=C(Nc1ccccc1F)NC1CCN(c2ccnc(Nc3ccc(F)cc3)n2)CC1` [GSK1379800], the “%Inh” value was 3%.

With `CSc1cccc2c(-c3ccncn3)c(-c3ccc(F)cc3)nn12` [GW514786], the “%Inh” value was found to be 3%.

Turning to `COc1ccc(-c2coc3ccc(-c4nnc(SCc5ccc(OC)c(C(F)(F)F)c5)o4)cc23)cc1`, the “%Inh” value amounted to 0%.

The next assay concerns CSNK1G2. The note with it: concentration: 1 μM, replicates: in singlicate; n = 1.
On to `CN(C)S(=O)(=O)c1cc(-c2ccc3nccc(-c4cccc(S(N)(=O)=O)c4)c3c2)cnc1N` [GSK1669921], for which the “%Inh” value came out at 0%.

Turning to `CCS(=O)(=O)c1ccc(OC)c(Nc2nccc(-c3c(-c4cccc(NC(=O)c5c(F)cccc5F)c4)nn4ncccc34)n2)c1` [GSK326180], the “%Inh” value is 4%.

With `COc1cc(Nc2nccc(N3CCC(NC(=O)c4cc5ccccc5s4)C3)n2)cc(OC)c1OC` (centres unmarked) [GSK1379760], the “%Inh” value is reported as 13%.

With `Cc1ccc(F)c(C(=O)Nc2cccc(-c3nn4ccccc4c3-c3ccnc(Nc4cccc(F)c4)n3)c2)c1F` [GSK361061], the “%Inh” value is reported as 12%.

Take `Clc1ccc(-c2nn3ncccc3c2-c2ccnc(Nc3ccc4c(c3)OCCO4)n2)cc1` [GW829116]: the “%Inh” value was 42%.

In the case of `CCCCc1nn2ncccc2c1-c1ccnc(Nc2ccc(N3CCN(C)CC3)cc2)n1` [GW684941], the “%Inh” value is 0%.

`CCn1c(-c2nonc2N)nc2c(C#CC(C)(C)O)ncc(OCCCCN)c21.O=C(O)C(F)(F)F.O=C(O)C(F)(F)F` [GSK507274]: the “%Inh” value is given as 0%.

As to `O=C(NC1CCN(c2ccnc(Nc3ccc(F)cc3)n2)C1)c1cc2ccccc2s1` (centres unmarked) [GSK1379716], the “%Inh” value is listed as 0%.

Turning to `COc1cc2c(cc1OCCN1CCNCC1)ncc1c3ccc(C#N)cc3[nH]c21`, the “%Inh” value came out at 0%.

On to `COc1cc(Nc2nccc(N3CCC(NC(=O)Nc4cccc(C(C)=O)c4)C3)n2)cc(OC)c1OC` (centres unmarked) [GSK1379753], for which the “%Inh” value amounted to 0%.

On to `O=C(Nc1cccc(-c2nn3ccccc3c2-c2ccnc(Nc3cccc(C(F)(F)F)c3)n2)c1)c1c(F)cccc1F` [GSK292658], for which the “%Inh” value came out at 0%.

`CN(c1ccc(NC(=O)Nc2cc(C(F)(F)F)ccc2F)cc1)c1ccnc(Nc2ccc(S(N)(=O)=O)cc2)n1` [GW809893]: the “%Inh” value was determined as 0%.

As for `Cc1cccc(NC(=O)Nc2ccc(Oc3ncnc4ccn(C)c34)cc2)c1`, the “%Inh” value is given as 10%.

In the case of `Cl.c1ccc(-c2ccc3c(Nc4ccc5[nH]ccc5c4)ccnc3c2)nc1` [GW440138], the “%Inh” value stood at 0%.

As to `CN1CCN(CCCNc2nccc(-c3c(-c4ccc(F)cc4)nn4cc(C(F)(F)F)ccc34)n2)CC1` [GW621581], the “%Inh” value is 0%.

Turning to `C[C@@H](Oc1cc(-n2cnc3cc(-c4ccnc(NCCS(C)(=O)=O)c4)ccc32)sc1C(N)=O)c1ccccc1Cl` [GSK907232], the “%Inh” value is recorded as 0%.

In the case of `Cc1cccc(Nc2nc(N[C@H]3CCNC3)ncc2C(N)=O)c1.Cl` [GSK2197149], the “%Inh” value is reported as 11%.

As to `CCc1ccc(-c2ccc3c(c2)-c2c(cnn2C)S(=O)(=O)N3C)cc1`, the “%Inh” value was 2%.

As for `COc1cc(Nc2ncc3c(C)nc(-c4cc5ccccc5[nH]4)n3n2)cc(OC)c1OC` [GW869516], the “%Inh” value worked out at 0%.

As for `Cc1ccc(S(=O)(=O)Nc2ccc(Nc3nccc(Nc4cccc5[nH]ncc45)n3)cc2)cc1` [GSK581271], the “%Inh” value came to 0%.

Consider `COc1ccc(Nc2nccc(NCCNC(=O)c3cc4ccccc4s3)n2)cc1` [GSK1379896], for which the “%Inh” value is given as 0%.

As for `CN1CCN(Cc2cccc(-c3ccc4c(Nc5ccc(Oc6ccccc6)cc5)ccnc4c3)c2)CC1` [GW578342], the “%Inh” value is on record as 1%.

With `COc1ccc(Nc2nccc(N3CCC(NC(=O)Nc4cccc(OC)c4)C3)n2)cc1` (centres unmarked) [GSK1379742], the “%Inh” value stood at 0%.

As to `O=C(Nc1n[nH]c2cc(-c3ccoc3)ccc12)C1CC1` [SB-738481], the “%Inh” value was determined as 0%.

Regarding `Nc1ncnc2c1nc(-c1ccccc1)n2-c1ccccc1` [SKF-97293], the “%Inh” value was found to be 14%.

Consider `COc1ccc(CNC(=O)NC2CCN(c3ccnc(Nc4ccc(F)cc4)n3)CC2)cc1` [GSK1379788], for which the “%Inh” value is recorded as 0%.

As to `Cc1occc1-c1ncc(OC[C@@H](N)Cc2c[nH]c3ccccc23)cc1-c1ccc2[nH]nc(C)c2c1.O=C(O)C(F)(F)F` [GSK682037], the “%Inh” value is recorded as 95.5%.

As to `c1ccc(-c2n[nH]cc2Nc2ccnc3ccccc23)nc1` [GW694077], the “%Inh” value was determined as 1%.

With `O=C(Nc1cccc(-c2nn3ncccc3c2-c2ccnc(Nc3ccccc3)n2)c1)c1c(F)cccc1F` [GSK198271], the “%Inh” value was found to be 0%.

In the case of `Nc1n[nH]c2cnc(-c3ccccc3)cc12` [SB-642124], the “%Inh” value worked out at 0%.

For the molecule `CC(=O)Nc1nc2cnc(Nc3cc(NC(=O)c4cccc(C5(C#N)CC5)c4Cl)ccc3C)nc2s1`, the “%Inh” value stood at 0%.

For `O=C(Nc1n[nH]c2nc(-c3ccc(O)cc3)ccc12)C1CC1` [SB-710363], the “%Inh” value is recorded as 0%.

On to `Cn1cc(-c2[nH]c3cc(NC(=O)[C@H](N)C4CCCCC4)cc4c3c2C=NNC4=O)cn1`, for which the “%Inh” value is reported as 0%.

Consider `O=C(Nc1cccc(-c2nn3ccccc3c2-c2ccnc(Nc3cccc(F)c3)n2)c1)c1c(F)ccc(F)c1Cl` [GSK357952], for which the “%Inh” value is 0%.

In the case of `O=C(Nc1ccccc1F)NC1CCN(c2ccnc(Nc3ccc(F)cc3)n2)CC1` [GSK1379800], the “%Inh” value is 0%.

With `CSc1cccc2c(-c3ccncn3)c(-c3ccc(F)cc3)nn12` [GW514786], the “%Inh” value was 10%.

With `COc1ccc(-c2coc3ccc(-c4nnc(SCc5ccc(OC)c(C(F)(F)F)c5)o4)cc23)cc1`, the “%Inh” value is given as 24%.

These data come from paper PMC5540273 (PLoS ONE, 2017).
